This is a sample that favours compounds with a hit; in the whole collection about 12% have one here.
AmpC inh detg – AmpC beta-lactamase inhibition with detergent present | P00811 | Potency, µM (top dose mostly 114 µM), for the others: at the top dose activity change, negative = inhibition, usual class: inhibitors | AmpC hydrolysis of nitrocefin, absorbance 480 nm, 0.01% Triton | AID 485294 | 370,000 compounds, 0.041% hits;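 further: 0% = no-compound wells and -100% = no-enzyme wells; nearly all actives have a fitted effect of over 25% in size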
Target sequence (P00811 whole entry, looked up): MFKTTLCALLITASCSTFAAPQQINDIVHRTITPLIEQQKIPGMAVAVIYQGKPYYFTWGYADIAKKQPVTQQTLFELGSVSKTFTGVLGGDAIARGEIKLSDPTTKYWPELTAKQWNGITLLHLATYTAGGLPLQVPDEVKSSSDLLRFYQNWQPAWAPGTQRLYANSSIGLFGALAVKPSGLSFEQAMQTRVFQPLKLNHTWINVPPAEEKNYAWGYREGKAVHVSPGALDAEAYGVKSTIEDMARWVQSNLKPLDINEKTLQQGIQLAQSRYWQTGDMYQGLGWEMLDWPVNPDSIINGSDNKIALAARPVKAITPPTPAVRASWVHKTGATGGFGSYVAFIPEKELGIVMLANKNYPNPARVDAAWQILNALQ
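AmpC (5.3 nM in the dispensed reagent) in 20 mM phosphate pH 7.0 with 0.01% (detergent screen) or 0.0001% Triton X-100 was preincubated with compounds for 15 min at room temperature. Nitrocefin was then added from an 800 uM solution, and hydrolysis was followed at 480 nm.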
SARS PLP yeast – blocks SARS-CoV papain-like protease in a yeast assay; S. cerevisiae expressing SARS-CoV PLpro, growth rescue; Potency, µM (titrated, usually from 32.9 µM), for inactives: at the highest dose activity, positive = growth rescue, usual class: activators; 330,000 compounds, 0.19% hits; calls by dose curve; further: 0% is about no effect; nearly all actives have a fitted effect of over 55% in size
Pf growth 96h – P. falciparum growth inhibition at 96 hour, primary screen for plastid delayed-death inhibitors. AID 504834. P. falciparum luciferase reporter growth, 96 h. 320,000 compounds, 6.9% hits. Potency, µM (top dose mostly 28.7 µM), for inactives: at the highest dose activity change, negative = inhibition, usual class: inhibitors; further: on the % scale 0 is the no-effect control and ±100 the full control effect
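Two-generation exposure (96 h) targets delayed-death phenotype. Reporter parasites carrying integrated firefly luciferase, in red cells at 2% hematocrit and 0.05% parasitemia final, kept at 37 C, 5% CO2; luminescence loss indicates inhibition.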
Sm TGR block – blocks Schistosoma mansoni thioredoxin glutathione reductase. purified TGR, DTNB reduction, TNB absorbance 405 nm. AID 485364. Potency, µM (top dose mostly 114 µM), without a hit: at the top dose activity change, negative = inhibition, actives largely listed as inhibitors. 360,000 compounds, 3% hits; further: on the % scale 0 is the no-effect control and ±100 the full control effect; nearly all actives have a fitted effect of over 60% in size
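Kinetic colorimetric format: TGR-catalysed, NADPH-driven DTNB reduction monitored via TNB absorbance. Enzyme dispensed at 20 nM; compound exposure 15 min at room temperature before reaction start.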
AmpC no deterg – inhibitors of E. coli AmpC beta-lactamase without detergent. Potency, µM (top dose mostly 57.1 µM), inactives show at the highest dose activity change, negative = inhibition, actives largely listed as inhibitors. 330,000 compounds, 0.52% hits. AmpC nitrocefin hydrolysis, absorbance 480 nm, 0.0001% Triton;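 further: plate controls were no compound for no effect and no enzyme for full effect; nearly all actives have a fitted effect of over 20% in size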
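20 mM phosphate pH 7.0 + 0.01% (detergent screen) or 0.0001% Triton X-100; 5.3 nM AmpC reagent; cpd preinc 15 min RT; nitrocefin (800 uM stock) to start; A480 q20 s × 4 min; Activity was normalised to no-enzyme and no-compound control wells.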
Pf growth 48h – P. falciparum growth inhibition at 48 hours (one generation); P. falciparum luciferase growth in erythrocytes, 48 h; Potency, µM (top dose mostly 28.7 µM), inactives show top-dose activity change, negative = inhibition, usual class: inhibitors; 310,000 compounds, 5.9% hits; AID 504832; further: on the % scale 0 is the no-effect control and ±100 the full control effect
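Cell-based growth assay: transgenic P. falciparum expressing firefly luciferase, cultured in red cells within RPMI 1640 containing 0.5% w/v Albumax, 24 mM bicarbonate and gentamycin. A drop in luciferase activity indicates inhibition.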
The depositor's hits bear a star; ? = inconclusive; . = not tested or not shown; ! = a repeat was not active; [ ] = remark or other dose. Unless noted, the call rests on the fitted dose curve; in most records, active means well fitted curve in the direction sought with a large enough effect; inconclusive means small, poorly fitted or top-dose-only effect, or another doubt; inactive means no such curve, though single readings can be large; an effect the other way counts as inactive or inconclusive. Potency means the concentration at half of the fitted maximal effect.

SMILES | AmpC inh detg | SARS PLP yeast | Pf growth 96h | Sm TGR block | AmpC no deterg | Pf growth 48h
CCOC(=O)CSc1nc2ccccc2c(=O)n1CCCCCC(=O)NCc1ccco1 | ? | -3.4% | 33.3% | -9.1% | 45.8% | 11.7µM*
CCOC(=O)[C@@H]1[C@H]2COc3ccc(Br)cc3[C@H]2N2C(=O)N(c3cccc(F)c3)C(=O)[C@]12C | -1.2% | -2.4% | 13.1µM* | 18.8% | 43.4% | ?
O=C1NC(=O)C2(Cc3c(nc4ccccn4c3=O)N3CCCCCC32)C(=O)N1Cc1ccccc1 (configuration not stated) | -12.7% | -3.0% | 5.22µM* | -13.3% | 20.2% | ?
COc1ccc(NC(=O)Nc2cccc3c2O[C@@H](CN(C)S(=O)(=O)c2cn(C)cn2)[C@@H](C)CN([C@H](C)CO)C3=O)cc1 | . | 4.2% | . | . | 235.6% | .
C=Cc1ccc(Cn2c(SCC(=O)N3CCN(c4ccc(F)cc4)CC3)nc3ccccc32)cc1 | 14.6% | . | . | 3.3% | . | .
C[n+]1ccccc1N1CCN(c2ccccc2Cl)CC1 | ? | 5.2% | ? | -8.7% | -2.8% | 4.65µM*
COC(=O)c1c(-n2c(C)cc(C=O)c2C)sc2c1CCCC2 | -3.1% | -18.9% | ? | -1.4% | 31.0% | 10.4µM*
COc1ccc(CNC(=O)C2CCCN2S(=O)(=O)c2ccccc2)cc1 (configuration not stated) | ? | -4.0% | -0.4% | 6.1%[11.4 µM] | -1.7% | .
O/N=C(/c1ccccc1)c1cc2cc(Br)cc(Br)c2o1 | 7.4% | -1.0% | 8.2% | -1.2% | -32.5% | -6.7%
O=C(COc1ccc(S(=O)(=O)NC2CCCCC2)cc1Cl)NCC1CCCO1 (configuration not stated) | ? | 2.2% | . | 3.8% | 55.4% | ?
COc1ccc(C2CC(=O)c3cc(-c4nc(-c5cccc([N+](=O)[O-])c5)cs4)c(=O)n(-c4ccc(C)c(C)c4)c3C2)cc1 (configuration not stated) | 17.1% | . | . | 5.4% | . | .
CC(C)(C)C(=O)Nc1ccccc1C(=O)OCc1cc(=O)n2ccsc2n1 | 17.9% | . | . | 3.0% | . | .
CC1CCN(S(=O)(=O)c2ccc3[nH]cc(C(=O)NCc4ccc(F)cc4)c(=O)c3c2)CC1 | -4.9% | . | . | 6.1% | . | .
CC(=O)Nc1ccc(OC(=O)c2cc3cc(Br)ccc3oc2=O)cc1 | 1.5% | 8.1% | 4.15µM* | -1.0% | -23.9% | 4.4%
Brc1ccc(-c2nnc(-c3ccco3)o2)cc1 | 2.6% | -1.0% | 372.5% | 0.0% | -18.5% | 121.6%
CCOC(=O)C1CCN(c2nc3ccccc3nc2C(C#N)C(=O)OC(C)COC)CC1 (configuration not stated) | -5.2% | -1.1% | ? | -1.2% | 108.8% | 8.28µM*
COc1ccccc1N1CCN(C(=O)c2nn(C)c3c2CS(=O)(=O)c2ccccc2-3)CC1 | 7.0% | -4.2% | ? | 8.91µM*! | 88.0% | -16.1%
COc1ccc(CNCc2ccc(OC)c3ccccc23)cc1 | -5.9% | 1.6% | 2.33µM* | -2.2% | -13.8% | 1.1%
COc1cc([C@@H]2Nc3c(F)cccc3[C@@H]3C=CC[C@@H]32)cc(Br)c1OC | 9.7% | . | . | -1.2% | . | .
CCN1CCN(C(c2cccnc2)c2c(NC(=O)c3ccco3)sc(C)c2C)CC1 (configuration not stated) | ? | -0.9%[6.58 µM] | 4.65µM* | 20µM* | 18.0% | 4.15µM*
Cc1cc(C)cc(N2C(=O)CSC23C(=O)N(CC(=O)Nc2ccc(F)cc2F)c2ccccc23)c1 (configuration not stated) | -5.6% | . | . | 6.0% | . | .

Compound activity from PubChem BioAssay.
